Common to all, as to assay: DAPPL (digital affinity profiling via proximity ligation, sequencing); 10 mM Tris-HCl pH 7.5, 50 mM NaCl, 1 mM DTT, 4% glycerol, room temperature, 30 min; GST-TFs on glutathione beads, 16-mer random dsDNA library, 0.1% formaldehyde crosslink after washing; high values mean tight binding
The target in one assay is T1, FLI1 (Homo sapiens, UniProt Q01543 1-452).
T1 sequence: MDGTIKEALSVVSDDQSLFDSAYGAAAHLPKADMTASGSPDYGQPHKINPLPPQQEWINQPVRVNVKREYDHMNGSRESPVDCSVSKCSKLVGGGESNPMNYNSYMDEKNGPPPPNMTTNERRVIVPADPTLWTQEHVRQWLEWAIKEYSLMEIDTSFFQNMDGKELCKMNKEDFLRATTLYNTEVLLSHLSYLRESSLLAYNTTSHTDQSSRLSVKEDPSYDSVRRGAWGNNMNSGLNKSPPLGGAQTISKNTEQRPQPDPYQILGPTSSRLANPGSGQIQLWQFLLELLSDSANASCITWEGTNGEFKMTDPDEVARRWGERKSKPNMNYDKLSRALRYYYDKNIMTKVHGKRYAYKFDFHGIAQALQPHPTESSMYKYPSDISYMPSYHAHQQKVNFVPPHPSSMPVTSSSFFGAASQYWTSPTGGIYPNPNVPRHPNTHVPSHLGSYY
The conditions noted are these: protein: recombinant; tags: N-terminal GST; dsDNA, one strand shown. Summed up:
(§1)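 Sequencing on an Illumina NextSeq500 followed washing, crosslinking with 0.1% formaldehyde, proximity ligation (BsaI/T4 ligase, 1 h, 37 °C) and PCR amplification of pools that had been incubated for 30 min at room temperature with 200 nmole of a random double-stranded 16-mer DNA library in Tris/NaCl/DTT/glycerol buffer. Each pool held DNA-barcoded human transcription factors, expressed in yeast as GST fusions and captured on glutathione beads, plus a tag-only sample. Binding signal is a hexamer's read frequency for a factor divided by its frequency in the tag-only sample.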

For the next assay, the target named is T2, ELK1 (Homo sapiens, UniProt P19419 1-428).
T2 sequence: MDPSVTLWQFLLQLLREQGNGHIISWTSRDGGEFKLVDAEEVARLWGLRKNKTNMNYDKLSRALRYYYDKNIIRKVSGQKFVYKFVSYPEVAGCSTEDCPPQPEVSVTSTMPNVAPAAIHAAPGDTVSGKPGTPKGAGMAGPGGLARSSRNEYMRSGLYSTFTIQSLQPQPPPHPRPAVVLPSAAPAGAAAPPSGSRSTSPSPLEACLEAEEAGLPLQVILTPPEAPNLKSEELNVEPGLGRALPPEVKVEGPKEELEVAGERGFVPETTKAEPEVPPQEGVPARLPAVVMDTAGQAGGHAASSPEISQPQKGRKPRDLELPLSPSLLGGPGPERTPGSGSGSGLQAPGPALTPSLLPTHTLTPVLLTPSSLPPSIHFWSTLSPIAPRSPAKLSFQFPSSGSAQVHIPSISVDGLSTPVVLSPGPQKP
The conditions noted are these: protein: recombinant; tags: N-terminal GST; dsDNA, one strand shown. Summed up: as §1

For another assay, the target named is T3, GABPA (Homo sapiens, UniProt Q06546 1-454).
T3 sequence: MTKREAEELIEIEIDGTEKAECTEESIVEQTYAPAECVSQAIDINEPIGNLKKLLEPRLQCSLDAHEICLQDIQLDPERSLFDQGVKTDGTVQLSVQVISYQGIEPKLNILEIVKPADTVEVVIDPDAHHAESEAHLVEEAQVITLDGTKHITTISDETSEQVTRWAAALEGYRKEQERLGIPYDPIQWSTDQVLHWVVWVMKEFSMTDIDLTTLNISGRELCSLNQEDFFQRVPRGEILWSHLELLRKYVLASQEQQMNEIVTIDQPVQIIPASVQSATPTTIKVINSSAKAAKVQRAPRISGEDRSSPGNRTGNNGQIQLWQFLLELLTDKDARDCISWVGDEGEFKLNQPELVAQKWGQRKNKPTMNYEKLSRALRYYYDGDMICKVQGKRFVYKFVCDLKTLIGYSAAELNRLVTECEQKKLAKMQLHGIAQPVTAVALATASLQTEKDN
The conditions noted are these: protein: recombinant; tags: N-terminal GST; dsDNA, one strand shown. Summed up: as §1

The target in the next assay is T4, ERG (Homo sapiens, UniProt P11308 1-479).
T4 sequence: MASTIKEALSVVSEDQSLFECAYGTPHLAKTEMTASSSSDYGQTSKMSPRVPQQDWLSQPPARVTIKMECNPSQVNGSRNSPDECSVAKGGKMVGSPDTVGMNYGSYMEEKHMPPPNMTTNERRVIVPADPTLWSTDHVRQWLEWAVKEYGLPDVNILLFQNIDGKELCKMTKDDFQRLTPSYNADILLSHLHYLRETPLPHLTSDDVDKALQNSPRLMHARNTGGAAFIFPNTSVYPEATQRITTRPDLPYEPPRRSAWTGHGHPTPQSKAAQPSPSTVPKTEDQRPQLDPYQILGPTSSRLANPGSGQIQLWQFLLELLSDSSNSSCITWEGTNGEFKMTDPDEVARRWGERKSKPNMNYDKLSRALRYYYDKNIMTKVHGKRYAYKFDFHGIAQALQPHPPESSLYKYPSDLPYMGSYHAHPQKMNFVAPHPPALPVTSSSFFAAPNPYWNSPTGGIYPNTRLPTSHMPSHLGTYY
To be noted: protein: recombinant; tags: N-terminal GST; dsDNA, one strand shown. An outline of the steps:
as §1

A further assay deals with ELF1 (Homo sapiens, UniProt P32519 1-619). To be noted: protein: recombinant; tags: N-terminal GST; dsDNA, one strand shown. Summed up:
as §1

A further assay addresses T5, EHF (Homo sapiens, UniProt Q9NZC4 1-300).
T5 sequence: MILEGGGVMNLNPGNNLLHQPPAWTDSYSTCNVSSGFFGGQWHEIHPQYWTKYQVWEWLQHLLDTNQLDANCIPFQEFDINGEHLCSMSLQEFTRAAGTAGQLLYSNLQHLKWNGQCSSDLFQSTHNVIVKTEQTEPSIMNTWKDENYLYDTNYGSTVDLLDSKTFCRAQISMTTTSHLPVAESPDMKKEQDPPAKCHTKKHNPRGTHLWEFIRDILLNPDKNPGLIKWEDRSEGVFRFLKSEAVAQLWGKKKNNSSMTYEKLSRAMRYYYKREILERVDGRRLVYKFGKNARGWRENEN
The conditions noted are these: protein: recombinant; tags: N-terminal GST; dsDNA, one strand shown. Summed up:
as §1

Another assay deals with SPI1 (Homo sapiens, UniProt P17947 1-270). The conditions noted are these: protein: recombinant; tags: N-terminal GST; dsDNA, one strand shown. An outline of the steps:
as §1

Another assay deals with SPIB (Homo sapiens, UniProt Q01892 1-262). The conditions noted are these: protein: recombinant; tags: N-terminal GST; dsDNA, one strand shown. Summed up: as §1
The target in the next assay is T6, ELK3 (Homo sapiens, UniProt P41970 1-407).
T6 sequence: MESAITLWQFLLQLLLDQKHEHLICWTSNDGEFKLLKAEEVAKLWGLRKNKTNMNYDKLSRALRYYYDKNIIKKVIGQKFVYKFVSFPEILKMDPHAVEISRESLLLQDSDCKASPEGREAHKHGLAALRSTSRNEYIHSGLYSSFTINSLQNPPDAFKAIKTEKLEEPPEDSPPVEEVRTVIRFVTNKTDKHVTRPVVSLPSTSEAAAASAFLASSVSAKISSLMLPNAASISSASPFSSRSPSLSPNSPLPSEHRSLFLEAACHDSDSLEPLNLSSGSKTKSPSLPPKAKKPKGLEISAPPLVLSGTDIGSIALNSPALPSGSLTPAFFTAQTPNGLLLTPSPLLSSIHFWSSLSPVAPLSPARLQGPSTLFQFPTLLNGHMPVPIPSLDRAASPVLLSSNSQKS
To be noted: protein: recombinant; tags: N-terminal GST; dsDNA, one strand shown. An outline of the steps:
as §1

A further assay deals with T7, FEV (Homo sapiens, UniProt Q99581 1-238).
T7 sequence: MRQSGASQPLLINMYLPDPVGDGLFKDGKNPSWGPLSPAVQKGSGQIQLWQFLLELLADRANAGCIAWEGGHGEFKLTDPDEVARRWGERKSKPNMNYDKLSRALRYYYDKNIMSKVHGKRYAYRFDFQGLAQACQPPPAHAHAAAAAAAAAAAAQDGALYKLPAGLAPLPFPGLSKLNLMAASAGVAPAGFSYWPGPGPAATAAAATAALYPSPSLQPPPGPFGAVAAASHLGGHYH
The conditions noted are these: protein: recombinant; tags: N-terminal GST; dsDNA, one strand shown. Summed up: as §1

The target of another assay is ETV5 (Homo sapiens, UniProt P41161 1-510). To be noted: protein: recombinant; tags: N-terminal GST; dsDNA, one strand shown. An outline of the steps:
as §1

In the next assay the target is HSF1 (Homo sapiens, UniProt Q00613 1-529). To be noted: protein: recombinant; tags: N-terminal GST; chain copies: 3; dsDNA, one strand shown. Summed up: as §1
The next assay has as its target T8, SPIC (Homo sapiens, UniProt Q8N5J4 1-248).
T8 sequence: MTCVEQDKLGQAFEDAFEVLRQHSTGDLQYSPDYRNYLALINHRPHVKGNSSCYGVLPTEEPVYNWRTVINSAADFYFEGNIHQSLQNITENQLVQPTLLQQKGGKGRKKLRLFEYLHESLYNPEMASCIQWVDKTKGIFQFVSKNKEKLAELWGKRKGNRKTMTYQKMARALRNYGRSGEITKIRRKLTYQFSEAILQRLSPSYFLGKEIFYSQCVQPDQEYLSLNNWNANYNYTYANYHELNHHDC
The conditions noted are these: protein: recombinant; tags: N-terminal GST; dsDNA, one strand shown. An outline of the steps:
as §1

In a further assay the target is ELF4 (Homo sapiens, UniProt Q99607 1-663). To be noted: protein: recombinant; tags: N-terminal GST; dsDNA, one strand shown. Summed up:
as §1

Another assay deals with T9, ELK4 (Homo sapiens, UniProt P28324-2 1-405).
T9 sequence: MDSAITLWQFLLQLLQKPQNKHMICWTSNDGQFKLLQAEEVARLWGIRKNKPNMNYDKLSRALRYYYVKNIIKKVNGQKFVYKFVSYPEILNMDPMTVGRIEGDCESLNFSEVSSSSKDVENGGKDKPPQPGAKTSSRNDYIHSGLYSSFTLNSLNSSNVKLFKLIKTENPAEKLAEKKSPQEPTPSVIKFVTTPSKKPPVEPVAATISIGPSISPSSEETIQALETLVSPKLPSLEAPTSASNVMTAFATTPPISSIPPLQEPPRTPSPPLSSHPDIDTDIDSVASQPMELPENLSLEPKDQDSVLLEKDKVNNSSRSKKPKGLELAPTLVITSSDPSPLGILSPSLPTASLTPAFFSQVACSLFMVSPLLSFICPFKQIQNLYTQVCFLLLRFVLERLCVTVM
The conditions noted are these: protein: recombinant; tags: N-terminal GST; dsDNA, one strand shown. Summed up: as §1

The target of another assay is T10, ETV2 (Homo sapiens, UniProt O00321 1-342).
T10 sequence: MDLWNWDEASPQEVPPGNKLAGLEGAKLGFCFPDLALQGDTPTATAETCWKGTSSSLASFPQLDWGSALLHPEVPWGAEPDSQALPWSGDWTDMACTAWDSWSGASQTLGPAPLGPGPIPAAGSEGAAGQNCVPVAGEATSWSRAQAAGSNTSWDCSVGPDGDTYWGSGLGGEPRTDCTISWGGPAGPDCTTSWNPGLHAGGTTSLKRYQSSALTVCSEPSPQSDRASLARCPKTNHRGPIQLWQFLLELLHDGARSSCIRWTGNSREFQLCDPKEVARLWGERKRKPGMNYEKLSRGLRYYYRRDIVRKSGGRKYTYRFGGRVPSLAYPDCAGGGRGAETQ
To be noted: protein: recombinant; tags: N-terminal GST; dsDNA, one strand shown. Summed up: as §1

The target of another assay is T11, ELF3 (Homo sapiens, UniProt P78545 1-371).
T11 sequence: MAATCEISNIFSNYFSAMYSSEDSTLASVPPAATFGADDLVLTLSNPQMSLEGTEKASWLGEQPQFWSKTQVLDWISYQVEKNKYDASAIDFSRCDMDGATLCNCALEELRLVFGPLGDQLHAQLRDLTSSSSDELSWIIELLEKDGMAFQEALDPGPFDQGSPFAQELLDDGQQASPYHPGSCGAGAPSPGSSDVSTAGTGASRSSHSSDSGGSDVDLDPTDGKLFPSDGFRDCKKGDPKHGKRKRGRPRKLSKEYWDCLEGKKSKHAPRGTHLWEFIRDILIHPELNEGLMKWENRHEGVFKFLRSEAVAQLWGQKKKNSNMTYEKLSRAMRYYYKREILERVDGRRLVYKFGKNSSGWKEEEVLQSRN
The conditions noted are these: protein: recombinant; tags: N-terminal GST; dsDNA, one strand shown. An outline of the steps: as §1

A further assay has as its target ETV1 (Homo sapiens, UniProt P50549 1-477). To be noted: protein: recombinant; tags: N-terminal GST; dsDNA, one strand shown. An outline of the steps: as §1

Sequence of SPIB (Q01892 whole entry): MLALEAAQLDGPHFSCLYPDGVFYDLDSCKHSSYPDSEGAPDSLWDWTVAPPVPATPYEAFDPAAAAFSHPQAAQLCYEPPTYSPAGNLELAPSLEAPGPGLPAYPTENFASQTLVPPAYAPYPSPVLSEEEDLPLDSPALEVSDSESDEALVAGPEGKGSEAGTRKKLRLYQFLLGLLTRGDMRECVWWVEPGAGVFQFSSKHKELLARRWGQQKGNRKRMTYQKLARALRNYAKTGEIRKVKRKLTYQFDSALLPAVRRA
Sequence of ELF1 (P32519 whole entry): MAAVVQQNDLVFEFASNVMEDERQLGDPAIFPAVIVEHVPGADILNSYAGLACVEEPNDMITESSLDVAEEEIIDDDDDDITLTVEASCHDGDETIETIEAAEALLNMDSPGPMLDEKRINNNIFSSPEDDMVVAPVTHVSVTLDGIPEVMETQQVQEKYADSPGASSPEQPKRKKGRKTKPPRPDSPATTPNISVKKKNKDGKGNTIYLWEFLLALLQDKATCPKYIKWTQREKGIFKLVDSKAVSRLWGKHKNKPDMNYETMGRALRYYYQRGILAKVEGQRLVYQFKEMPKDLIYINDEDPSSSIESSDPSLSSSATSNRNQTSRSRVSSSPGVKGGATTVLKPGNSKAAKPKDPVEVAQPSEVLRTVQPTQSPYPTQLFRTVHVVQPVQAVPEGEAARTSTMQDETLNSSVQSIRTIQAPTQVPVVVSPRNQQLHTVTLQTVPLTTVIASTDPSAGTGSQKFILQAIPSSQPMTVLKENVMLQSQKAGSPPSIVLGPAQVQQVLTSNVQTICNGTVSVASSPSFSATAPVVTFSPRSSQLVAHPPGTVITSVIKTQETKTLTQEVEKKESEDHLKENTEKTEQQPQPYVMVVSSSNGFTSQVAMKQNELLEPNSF
Sequence of ETV5 (P41161 whole entry): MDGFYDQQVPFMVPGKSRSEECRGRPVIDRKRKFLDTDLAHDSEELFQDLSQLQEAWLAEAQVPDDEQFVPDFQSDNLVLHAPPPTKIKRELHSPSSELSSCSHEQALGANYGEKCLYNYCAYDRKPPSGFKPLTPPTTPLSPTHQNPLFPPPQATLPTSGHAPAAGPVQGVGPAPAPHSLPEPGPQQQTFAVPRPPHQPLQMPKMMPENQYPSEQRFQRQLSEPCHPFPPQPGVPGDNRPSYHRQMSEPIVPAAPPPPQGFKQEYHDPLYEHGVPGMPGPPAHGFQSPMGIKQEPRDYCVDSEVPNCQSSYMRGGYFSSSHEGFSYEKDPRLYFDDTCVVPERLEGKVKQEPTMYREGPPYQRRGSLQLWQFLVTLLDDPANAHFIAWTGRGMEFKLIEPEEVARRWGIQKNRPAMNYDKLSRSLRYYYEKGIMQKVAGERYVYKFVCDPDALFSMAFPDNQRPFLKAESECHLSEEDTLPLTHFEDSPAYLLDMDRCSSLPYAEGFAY
Sequence of ETV1 (P50549 whole entry): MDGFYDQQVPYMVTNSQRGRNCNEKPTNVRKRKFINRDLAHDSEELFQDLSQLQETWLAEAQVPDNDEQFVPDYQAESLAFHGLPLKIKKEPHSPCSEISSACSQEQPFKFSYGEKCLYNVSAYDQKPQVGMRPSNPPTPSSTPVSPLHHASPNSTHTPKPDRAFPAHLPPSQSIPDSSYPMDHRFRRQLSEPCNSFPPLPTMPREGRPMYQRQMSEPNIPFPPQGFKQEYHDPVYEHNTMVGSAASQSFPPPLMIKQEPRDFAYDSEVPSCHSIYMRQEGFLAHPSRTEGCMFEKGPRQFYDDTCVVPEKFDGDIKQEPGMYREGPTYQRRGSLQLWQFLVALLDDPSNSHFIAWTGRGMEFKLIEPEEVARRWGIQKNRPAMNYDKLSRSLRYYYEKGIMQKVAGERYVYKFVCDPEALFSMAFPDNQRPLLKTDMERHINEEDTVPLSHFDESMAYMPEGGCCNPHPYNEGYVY
Sequence of HSF1 (Q00613 whole entry): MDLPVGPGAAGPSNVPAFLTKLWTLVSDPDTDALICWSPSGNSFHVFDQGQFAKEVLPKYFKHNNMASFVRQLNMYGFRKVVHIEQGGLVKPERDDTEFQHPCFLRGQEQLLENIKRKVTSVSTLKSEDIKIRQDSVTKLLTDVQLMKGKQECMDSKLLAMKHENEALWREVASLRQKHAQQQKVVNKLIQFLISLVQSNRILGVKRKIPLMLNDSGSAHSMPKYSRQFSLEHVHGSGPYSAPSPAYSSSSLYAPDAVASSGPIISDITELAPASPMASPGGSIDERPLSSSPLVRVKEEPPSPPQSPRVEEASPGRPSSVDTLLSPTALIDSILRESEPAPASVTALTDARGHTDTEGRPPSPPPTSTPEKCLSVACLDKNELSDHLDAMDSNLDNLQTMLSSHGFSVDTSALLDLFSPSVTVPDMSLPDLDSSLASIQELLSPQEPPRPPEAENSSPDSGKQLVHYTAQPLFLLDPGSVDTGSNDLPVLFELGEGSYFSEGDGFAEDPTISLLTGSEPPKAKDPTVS
Sequence of ELF4 (Q99607 whole entry): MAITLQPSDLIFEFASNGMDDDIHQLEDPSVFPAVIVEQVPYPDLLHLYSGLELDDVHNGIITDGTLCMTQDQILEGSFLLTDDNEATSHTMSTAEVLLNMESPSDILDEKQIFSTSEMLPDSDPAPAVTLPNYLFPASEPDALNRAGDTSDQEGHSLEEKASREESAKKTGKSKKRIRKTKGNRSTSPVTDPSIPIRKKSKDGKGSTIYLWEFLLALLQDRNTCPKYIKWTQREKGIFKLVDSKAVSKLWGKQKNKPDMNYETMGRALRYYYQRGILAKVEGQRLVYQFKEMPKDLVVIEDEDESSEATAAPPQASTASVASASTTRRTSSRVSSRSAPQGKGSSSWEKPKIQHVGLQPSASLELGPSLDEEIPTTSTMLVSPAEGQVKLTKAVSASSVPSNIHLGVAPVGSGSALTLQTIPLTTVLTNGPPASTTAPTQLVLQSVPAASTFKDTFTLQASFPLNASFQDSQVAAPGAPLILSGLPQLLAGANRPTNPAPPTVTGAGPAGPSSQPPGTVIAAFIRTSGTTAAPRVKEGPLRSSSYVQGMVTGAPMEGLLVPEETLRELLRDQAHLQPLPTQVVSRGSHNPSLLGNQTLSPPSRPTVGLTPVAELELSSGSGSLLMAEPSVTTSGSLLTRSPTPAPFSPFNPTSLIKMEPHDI

For the sequence TGCCGA, the binding signal with FLI1 was 1.07 fold enrichment (6-mer frequency, TF over GST control); in the assay with ELK1, 1.25 fold enrichment (6-mer frequency, TF over GST control); with GABPA it was 1.21 fold enrichment (6-mer frequency, TF over GST control); in the assay with ERG, 1.1 fold enrichment (6-mer frequency, TF over GST control); with ELF1, 1.03 fold enrichment (6-mer frequency, TF over GST control); with EHF it was 1.24 fold enrichment (6-mer frequency, TF over GST control). Moreover, the binding signal in the assay with SPI1 was 1.2 fold enrichment (6-mer frequency, TF over GST control); with SPIB, 1.18 fold enrichment (6-mer frequency, TF over GST control); with ELK3 it was 1.1 fold enrichment (6-mer frequency, TF over GST control); with FEV, 1.11 fold enrichment (6-mer frequency, TF over GST control); in the assay with ETV5, 1.19 fold enrichment (6-mer frequency, TF over GST control); in the assay with HSF1, 1.07 fold enrichment (6-mer frequency, TF over GST control). In addition, the binding signal in the assay with SPIC was 1.37 fold enrichment (6-mer frequency, TF over GST control); in the assay with ELF4 it was 1.19 fold enrichment (6-mer frequency, TF over GST control); in the assay with ELK4, 1.14 fold enrichment (6-mer frequency, TF over GST control); in the assay with ETV2, 1.08 fold enrichment (6-mer frequency, TF over GST control); in the assay with ELF3 it was 1.16 fold enrichment (6-mer frequency, TF over GST control); with ETV1 it was 1.14 fold enrichment (6-mer frequency, TF over GST control).

The values above are taken from article PMC7862700, “An all-to-all approach to the identification of sequence-specific readers for epigenetic DNA modifications on cytosine”.
